We go through 40 compounds from PubChem BioAssay (NCATS).

Each structure is given as a SMILES string. Results filed as inconclusive are left out. Entries that show only a call come without a potency. Active and inactive are the calls of the source. Calls come from the whole dose curve; as a rule, active = well fitted inhibition curve with a large enough effect; inconclusive = small, poorly fitted or top-dose-only effect; inactive = flat fitted curve, though single readings scatter.
Potency is the fitted concentration of half-maximal effect.

The test system of this experiment is astro (control astrocytes). Description: Drug repurposing screens with cells derived from glioblastoma tumor samples (AID 1345199). Note: nearly all actives have a fitted effect of over 40% in size. The following applies: viability, ATP luminescence, 48 h; series mostly up to 45.9 µM. The procedure:
CD133+ cells were isolated from GBM patient biopsies and cultured as neurospheres. Neurospheres from four patients were used to screen the NCATS pharmaceutical collection (NPC) library of approved drugs and bioactive compounds. […] The neurospheres were incubated with drugs for 48 hours in 1536-well format, then assayed with an ATP content cell viability assay. […] These hits were cherry picked to confirm activity in the four original GBM lines screened plus three other slower growing GMB lines (unable to yield enough cells for a full primary screen). Variable activities of the confirmed primary hits in the different GBM patient lines were observed. The patient line 206 responded to the greatest number of compounds and line 923 responded to the least amount of active compounds.
For `O=C(O)COc1ccc(C(=O)c2cccs2)c(Cl)c1Cl`, the Potency entry is “inactive”.

Consider `C=CCN1C(=O)C(CC(C)C)NC1=S` (stereo not given), for which the Potency entry was “inactive”.

Turning to `N=c1ccn2c(n1)O[C@H]1[C@H](O)[C@@H](CO)O[C@H]12`, the Potency entry is “inactive”.

Take `CN(C)[C@@H]1C(=O)C(C(=O)NCN2CCCC2)=C(O)[C@@]2(O)C(=O)C3=C(O)c4c(O)cccc4[C@@](C)(O)C3C[C@@H]12` (stereo not given in full): the Potency entry was “inactive”.

In the case of `Nc1ccc(C(=O)O)c(O)c1`, the Potency entry was “inactive”.

As to `O=C(O)[C@H](CC(=O)N1C[C@H]2CCCC[C@H]2C1)Cc1ccccc1`, the Potency result is “inactive”.

As for `Cc1ccc(O)c(-n2nc3ccccc3n2)c1`, the Potency result is “inactive”.

Turning to `O=C(CCN1CCN(CCO)CC1)N1c2ccccc2Sc2ccc(C(F)(F)F)cc21`, the Potency entry was “inactive”.

Take `CCCCCCCCCCCCCCCC(=O)OC(C)C`: the Potency result was “inactive”.

Turning to `CC(=O)O[C@H]1C[C@@]2(C)[C@@H](C[C@@H](O)[C@H]3[C@@]4(C)CC[C@@H](O)[C@@H](C)[C@@H]4CC[C@@]32C)/C1=C(\CCC=C(C)C)C(=O)O`, the Potency result was “inactive”.

Take `O=C(O)Cc1cccc(-c2cc(CCCCCCc3ccc(O[C@H]4O[C@H](CO)[C@@H](O)[C@H](O)[C@@H]4O)c(-c4cccc(CC(=O)O)c4)c3)ccc2O[C@H]2O[C@H](CO)[C@@H](O)[C@H](O)[C@@H]2O)c1`: the Potency entry was “inactive”.

Consider `CCOC(=O)c1ccccc1O`, for which the Potency entry was “inactive”.

Turning to `CC(=O)SCC(CC(=O)c1ccc(C)cc1)C(=O)O` (stereo not given), the Potency result was “inactive”.

As for `O=C(OCc1ccccc1)c1ccccc1`, the Potency entry was “inactive”.

Turning to `O=C(O)c1cc(O)c(O)c(O)c1`, the Potency entry was “inactive”.

As for `CN1CCN(c2cc3c(nn2)Oc2ccccc2N3C)CC1`, the Potency entry was “inactive”.

`Cc1onc(-c2c(F)cccc2Cl)c1C(=O)N[C@@H]1C(=O)N2[C@@H]1SC(C)(C)[C@@H]2C(=O)O`: the Potency entry is “inactive”.

With `CC[C@H]1OC(=O)[C@H](C)[C@@H](O[C@H]2C[C@@](C)(OC)[C@@H](O)[C@H](C)O2)[C@H](C)[C@@H](O[C@@H]2O[C@H](C)C[C@H](N(C)C)[C@H]2O)[C@](C)(O)C[C@@H](C)C(=O)[C@H](C)[C@@H](O)[C@]1(C)O`, the Potency result is “inactive”.

With `Nc1cc(-c2ccncc2)c[nH]c1=O`, the Potency entry was “inactive”.

For the compound `CCC1C(=O)OCC1Cc1cncn1C` (stereo not given), the Potency result is “inactive”.

In the case of `CCCCCCOc1ccccc1C(N)=O`, the Potency is 14.1 µM (active).

With `CO[C@@]1(NC(=O)Cc2cccs2)C(=O)N2C(C(=O)O)=C(COC(N)=O)CS[C@@H]21`, the Potency result is “inactive”.

Consider `CC1(C)S[C@@H]2[C@H](NC(=O)[C@H](N)c3ccc(O)cc3)C(=O)N2[C@H]1C(=O)O`, for which the Potency entry is “inactive”.

In the case of `C=CCCCCCCCCC(=O)O`, the Potency result is “inactive”.

For the compound `COc1cc(/C=C/C(=O)N2CCN(CC(=O)N3CCCC3)CC2)cc(OC)c1OC`, the Potency result was “inactive”.

Take `CCCCCCCCCCCCCCCCCC(=O)O`: the Potency result is “inactive”.

On to `C[S+](CC[C@H](N)C(=O)O)C[C@H]1O[C@@H](n2cnc3c(N)ncnc32)[C@H](O)[C@@H]1O` (stereo not given in full), for which the Potency result is “inactive”.

On to `C=C(Nc1ccc(OCC)cc1)Nc1ccc(OCC)cc1`, for which the Potency result was “inactive”.

Turning to `CC(=O)c1ccc(OCC(=O)N2CCCCC2)cc1`, the Potency entry is “inactive”.

Turning to `COc1cccc2c1C(=O)c1c(O)c3c(c(O)c1C2=O)C[C@@](O)(C(=O)CO)C[C@@H]3O[C@H]1C[C@H](N)[C@H](O[C@@H]2CCCCO2)[C@H](C)O1`, the Potency is 12.6 µM (active).

As for `CCCCC[C@H](O)/C=C/[C@@H]1[C@@H](C/C=C\CCCC(=O)O)[C@@H](O)C[C@H]1O`, the Potency result is “inactive”.

Turning to `CC(C(=O)O)c1ccc(C(=O)c2cccs2)cc1` (stereo not given), the Potency result is “inactive”.

On to `Nc1ccc([N+](=O)[O-])cc1O`, for which the Potency result is “inactive”.

Regarding `CC(C(=O)O)c1ccc2c(c1)[nH]c1ccc(Cl)cc12` (stereo not given), the Potency result is “inactive”.

As for `CN1[C@@H]2CC[C@H]1CC(OC(=O)C(CO)c1ccccc1)C2` (stereo not given in full), the Potency entry was “inactive”.

Turning to `COc1ccc(/C=C/C(=O)Nc2ccccc2C(=O)O)cc1OC`, the Potency was 17.8 µM (active).

As to `C[C@H](O)[C@H](O)[C@H]1CNc2nc(N)[nH]c(=O)c2N1`, the Potency result was “inactive”.

As to `COc1cc(NC(C)CCCN)c2ncccc2c1` (stereo not given), the Potency entry is “inactive”.

Regarding `CC(C(=O)O)c1ccc(C(=O)c2ccccc2)s1` (stereo not given), the Potency result was “inactive”.

Take `CC1(C)[C@@H](O)CC[C@]2(C)[C@H]3C(=O)C=C4[C@@H]5C[C@@](C)(C(=O)O)CC[C@]5(C)CC[C@@]4(C)[C@]3(C)CC[C@@H]12`: the Potency entry was “inactive”.
